CD40 NFkB inh: CD40 pathway inhibition in BL2 cells. inhibition, % at 10 µM. AID 1053188. BL2 NF-kB luciferase reporter, CD40L-induced, 4 h. 0.94% of 83,000 active;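 active = mean inhibition of at least 50% with a set share of replicates also reaching that level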;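 note: 0% = neutral control wells and 100% = IKK inhibitor VII at 50 µM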
* hit, by the source's call; [ ] = dose if it differs, or a comment. Many of the other results were omitted from the sample, so hits are more common in it than they were.

Results for Cc1cc(N2CCN(C)CC2)ccc1NC(=O)c1ccc(-c2ccc(Cl)cc2)o1 ?
CD40 NFkB inh: 63.5*

How did COc1ccc(N=C2NN=C(c3ccc4c(c3)OCCO4)CS2)cc1 do in these assays?
CD40 NFkB inh: -11.2

How did c1ccc(-c2noc(-c3ccno3)n2)nc1 do in these assays?
CD40 NFkB inh: -24.7

How did CCCc1cn(CC[C@@H]2CC[C@H](NC(=O)C3CCCC3)[C@H](CO)O2)nn1 do in these assays?
CD40 NFkB inh: -6.9

What do the screens show for `C[C@H]1CN([C@@H](C)CO)S(=O)(=O)c2ccc(C#CC3CC3)cc2O[C@@H]1CN(C)C(=O)CN(C)C`?
CD40 NFkB inh: -0.2[25 µM]

Results for CC(C)NC(=O)N(C)C[C@H]1Oc2ncccc2C(=O)N(C)C[C@@H]1C ?
CD40 NFkB inh: 8.8

Results for COc1ccc(C#Cc2ccc([C@H]3[C@@H](CO)N4CCCCN(C(=O)Nc5cccc(F)c5)C[C@H]34)cc2)cc1 ?
CD40 NFkB inh: 21.7[25 µM]

What do the screens show for `CC(=O)N(C)C[C@H]1Oc2ncccc2C(=O)N(C)C[C@@H]1C`?
CD40 NFkB inh: 1.7

Results for C[C@@H](NC(=O)/C(C#N)=C\c1ccc(O)c(O)c1)c1ccccc1 ?
CD40 NFkB inh: -6.2[25 µM]

What do the screens show for `O=C(Nc1ccccc1F)N1CCCCN2[C@H](CO)[C@H](c3ccc(/C=C/c4ccccc4)cc3)[C@@H]2C1`?
CD40 NFkB inh: 14.4[25 µM]

What do the screens show for `O=C(Nc1ccc(C(F)(F)F)cc1)Nc1ccc2c(c1)[C@H]1C[C@@H](CC(=O)N3CCc4ccccc4C3)O[C@H](CO)[C@H]1O2`?
CD40 NFkB inh: 50.0*[25 µM]

How did Cc1[nH]c2ccccc2c1C(c1ccccn1)N1CCC(C(N)=O)CC1 (centres undefined) do in these assays?
CD40 NFkB inh: 62.5*

How did Cc1ccccc1C(=O)Nc1c(C(=O)N(CCN(C)C)Cc2ccco2)oc2ccccc12 do in these assays?
CD40 NFkB inh: 18.0

Results for O=C(C[C@@H]1C[C@@H]2c3cc(NC(=O)C4CCC4)ccc3O[C@@H]2[C@H](CO)O1)NCCc1ccccc1 ?
CD40 NFkB inh: 5.6[25 µM]

Results for O=C(NCc1ccccn1)c1cc(-c2ccccc2)on1 ?
CD40 NFkB inh: -24.5

Results for CCCNC(=O)N1[C@H](CO)[C@H](c2ccc(-c3cccnc3)cc2)[C@@H]1C#N ?
CD40 NFkB inh: 31.7[25 µM]

Results for COc1cc2c(cc1OC)C(=O)N(C)CC2 ?
CD40 NFkB inh: -3.0

What do the screens show for `COc1cc2c(cc1OC)C(=O)C(Br)CC2` (centres undefined)?
CD40 NFkB inh: 99.6*

How did COc1ccc(-c2ccc(C3[C@@H]4CN(Cc5cccc(OC)c5)C[C@H]3N4)cc2)cc1 (some centres undefined) do in these assays?
CD40 NFkB inh: 2.8

What do the screens show for `C[C@@H]1CN([C@@H](C)CO)C(=O)CCCn2cc(nn2)CO[C@@H]1CN(C)C(=O)Nc1ccc2c(c1)OCO2`?
CD40 NFkB inh: -14.2[25 µM]

What do the screens show for `COc1ccc(S(=O)(=O)Nc2ccc3c(c2)C(=O)N([C@@H](C)CO)C[C@H](C)[C@@H](CN(C)Cc2ccc(C(F)(F)F)cc2)OCCCC[C@@H](C)O3)cc1`?
CD40 NFkB inh: 76.2*[25 µM]

What do the screens show for `N=C(N)c1ccc(OCCCCCOc2ccc(C(=N)N)cc2)cc1`?
CD40 NFkB inh: 62.2*

Results for O=C1C(=C(c2ccccc2)N2CCOCC2)Cc2ccccc21 ?
CD40 NFkB inh: 89.2*

What do the screens show for `Cc1nc2ccccn2c(=O)c1CCN1CCC(C(=O)c2ccc(F)cc2)CC1`?
CD40 NFkB inh: 4.6

How did CC(C)NC(=O)N(C)C[C@@H]1Oc2ccc(N(C)C)cc2C(=O)N(C)C[C@H]1C do in these assays?
CD40 NFkB inh: 4.1

What do the screens show for `COc1ccc(OCc2ccc(C(=O)N3CCOCC3)cc2)cc1`?
CD40 NFkB inh: -22.8

How did O=C(O)c1ccccc1O do in these assays?
CD40 NFkB inh: 4.0

How did CC(=O)Nc1ccc2c(c1)CC(=O)N(C)C[C@H](C)[C@@H](CN(C)C(=O)OC(C)(C)C)O2 do in these assays?
CD40 NFkB inh: -30.3

What do the screens show for `CC(=O)N(C)C[C@H]1Oc2ccccc2C(=O)N(C)C[C@@H]1C`?
CD40 NFkB inh: -1.2

How did COc1cccc(C(=O)Nc2ccc3c(c2)C(=O)N(C)C[C@H](OC)[C@H](C)CN(C(=O)C2CCCC2)[C@@H](C)CO3)c1 do in these assays?
CD40 NFkB inh: 4.1

Results for N#C[C@H]1[C@@H](c2ccc(C#CC3CC3)cc2)[C@@H](CO)N1C(=O)Nc1ccc(F)cc1 ?
CD40 NFkB inh: 1.7

How did O=C(NCCCN1CCOCC1)c1cc(-c2ccccc2)nc2ccccc12 do in these assays?
CD40 NFkB inh: 0.5

What do the screens show for `O=c1cc(-c2ccccc2)oc2cc(OCc3ccccc3)cc(O)c12`?
CD40 NFkB inh: 12.4

What do the screens show for `O=C(Nc1ccc(C(F)(F)F)cc1)Nc1ccc2c(c1)[C@H]1C[C@@H](CC(=O)N3CCc4ccccc4C3)O[C@@H](CO)[C@H]1O2`?
CD40 NFkB inh: 65.3*[25 µM]

What do the screens show for `Cc1cnc(C(=O)OC(C)C(=O)Nc2ccc(Cl)cn2)cn1` (centres undefined)?
CD40 NFkB inh: 6.9

What do the screens show for `O=C(Nc1ccccc1)N1C[C@@H]2N[C@H](C1)[C@@H]2c1ccc(/C=C/c2ccccc2)cc1`?
CD40 NFkB inh: -12.1

How did CN(C(=O)Nc1ccc(S(=O)(=O)N(C)C)cc1)C1CCCCC1 do in these assays?
CD40 NFkB inh: -13.3

Results for CCS(=O)(=O)N1[C@H](C#N)[C@@H](c2ccc(C#CC(C)C)cc2)[C@H]1CO ?
CD40 NFkB inh: 1.8[25 µM]

What do the screens show for `CCn1c2ccccc2c2cc(/C=C(/C#N)C(N)=S)ccc21`?
CD40 NFkB inh: -5.3
